Hit rate of the full screen: of about 48,000 compounds, about 13,000 (27%) showed an effect of 50% or more. This is one part of the list.
System: Wolbachia pipientis
Assay: Anti-Wolbachia Cell-Based Screen
Type: functional
Parameters: scale not given: in the data most compounds retested in dose-response had high values
Conditions: 5 µM

Row | SMILES | Percent Effect
1 | CCOc1ccc(C(=O)NCc2ccnc(N3CCN(C)CC3)c2)cn1 | 4.898%
2 | Cc1cc(CS(=O)(=O)CC(=O)N2c3ccccc3CC2C)no1 (stereo not given) | 4.378%
3 | COc1cnc(C2(O)CCN(C(=O)c3ccncc3)CC2)c(OC)n1 | -4.993%
4 | Fc1ccc(N2CCOC3(COCCN(c4ncccn4)C3)C2)cc1.O=C(O)C(F)(F)F (stereo not given) | 20.84%
5 | Cc1cc(NCc2ccccc2CN2CCCCC2)n2ncnc2n1 | -7.326%
6 | COCC(O)CN1CCC(=O)N(CC(=O)C(C)(C)C)Cc2ccccc21 (stereo not given) | 110.3%
7 | CNc1nc2c(c(C(=O)N3CCCC3)n1)CN(C(=O)C1CCCC1)CC2 | 99.86%
8 | COc1ncccc1NC(=O)NC1CCCN(c2ncccn2)C1 (stereo not given) | 123%
9 | COc1ccc(-c2cnc(CN3CCCC3CO)o2)cc1 (stereo not given) | -7.324%
10 | O=C(O)C(F)(F)F.O=C1CCCC2(CCN(C(=O)c3ccccn3)CC2)N1 | 4.079%
11 | O=C1CC(C(=O)Nc2nnc(-c3cccs3)[nH]2)c2ccccc2N1 (stereo not given) | -3.979%
12 | Cc1ccc(CN2CCc3onc(C(=O)Nc4cccnc4)c3C2)o1.O=C(O)C(F)(F)F.O=C(O)C(F)(F)F | 119.7%
13 | Cc1ccc2c(c1)CN(C(=O)c1cccnc1)C(CN(C)C)CO2.Cl (stereo not given) | 73.73%
14 | COc1ccc([C@@H]2C[C@H](NC(C)=O)C[C@H](CCc3ccccc3)O2)cn1 | 7.698%
15 | Cn1cc(C[C@H]2[C@H](O)CCN2C(=O)C2CCOCC2)cn1 | -4.576%
16 | Cc1nc2n(n1)CCN(S(=O)(=O)c1ccc(OC(F)(F)F)cc1)C2 | -10.24%
17 | CCS(=O)(=O)N1CCN(C(C)c2ccccc2OC)CC1 (stereo not given) | 10.43%
18 | COC(=O)CC(NC(=O)CCCn1cccn1)c1ccc(Cl)cc1 (stereo not given) | -43.24%
19 | Cc1ccc(S(=O)(=O)NC2CCC(=O)NC2)cc1Br (stereo not given) | -11.56%
20 | O=C(CN1CCCC(c2ccn[nH]2)C1)Nc1nc2c(s1)CCCC2 (stereo not given) | 3.48%
21 | O=C1CN(CCCNC(=O)Nc2ccccn2)CCN1 | 3.817%
22 | CN1CCC(N(C)CCC(=O)N2CCC(CCc3ccccc3)CC2)C1 (stereo not given) | -7.751%
23 | Cc1nnc([C@@H]2CCO[C@@H]3CCN(C(=O)Cc4ccccn4)C[C@@H]32)o1 | -1.99%
24 | Cc1n[nH]c(C)c1Sc1ccccc1NC(=O)CN1CCCC1 | 2.491%
25 | Cn1cnc(S(=O)(=O)NCC2(O)CCc3ccccc3C2)c1 (stereo not given) | -0.2896%
